We go through 6 compounds from PubChem BioAssay.

In assay [1] the test system is Human papillomavirus type 1a protein E7 (residues 44-93). Kind of assay: small molecules binding HPV E7 44-93 – biochemical, small-molecule microarray, residues 44-93, 635 nm fluorescence, primary screen (AID 1108).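 Further: E7 fragment applied at 1 µg/mL in TBST for 1 h at 4 C; score combines spot fluorescence with its signal to noise ratio.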 The conditions noted are these: fluorescence 635 nm, higher = more signal.
Assay [2] can be described thus: hepatitis C replication reporter changes, two-sided – Huh7 cells, luciferase reporter, HCV replication inhibitor project, primary screen (AID 1109).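 Further: huh7 hepatoma cells harbouring a luciferase neomycin HCV replicon reporter; luciferase luminescence as measure of HCV replicon replication; test concentration not given here.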 The conditions noted are these: Huh7 HCV replicon luciferase reporter, 48 h; higher = more signal. (In general: In a reporter assay the amount or activity of a reporter protein is the signal.)
Assay [3] deals with Left-right determination factor 2 (Homo sapiens) (UniProt O00292). The experiment in a line: small molecules binding LEFTY2 protein – biochemical, small-molecule microarray, 635 nm fluorescence scan, primary screen (AID 1110). The conditions noted are these: higher = more signal.
For assay [4], the target named is Calmodulin-1 (Homo sapiens) (UniProt P0DP23). The experiment in a line: small molecules binding calmodulin-1 with EGTA – biochemical, small-molecule microarray, Cy5-labelled CALM1, profiling panel (AID 1111).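 Further: labelled calmodulin applied in Tris saline Tween buffer holding calcium plus EGTA and DTT.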 The conditions noted are these: Cy5-CALM1 binding fluorescence, higher = more signal.
Assay [5] shares this target. Kind of assay: small molecules binding Ca-loaded calmodulin-1 – biochemical, small-molecule microarray, Cy5-labelled CALM1, plus calcium, artefact control for SMM control-protein annotation, profiling panel (AID 1112).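 Further: score merges spot fluorescence with signal to noise from triplicate slides.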 The conditions noted are these: Cy5-CALM1 binding fluorescence, higher = more signal.
Assay [6] can be described thus: probe aWnt5a binding to arrayed compounds – biochemical, biotinylated probe, 635/667 nm fluorescence, primary screen (AID 1113).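 Further: score merges 667 nm fluorescence intensity with signal-to-noise per printed feature.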 Conditions: small-molecule microarray, higher = more signal.
Assay [7] is described as follows: probe aShh binding to arrayed compounds – biochemical, biotinylated probe, 635/667 nm fluorescence, primary screen (AID 1114).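 Further: probe is biotin-labelled aShh protein from a stem cell growth factor screen; measures binding of labelled protein to compounds printed on the slide; score merges feature fluorescence at 667 nm with signal-to-noise.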 Conditions: small-molecule microarray, higher = more signal.
Assay [8] in a line: probe aNog binding to arrayed compounds – biochemical, biotinylated probe, 635/667 nm fluorescence, primary screen (AID 1115).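 Further: probe is biotinylated aNog protein used at 0.15 µg/mL for 1 h at 4 C; z-score combines 667 nm fluorescence of each spot with its signal to noise.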 The conditions noted are these: small-molecule microarray, higher = more signal.
The target of assay [9] is Torsin-1A-interacting protein 1 (Homo sapiens) (UniProt Q5JTV8). Kind of assay: compound microarray binding of lysate hLAP1 – cell lysate, small-molecule microarray, COS7 lysate, 635/667 nm fluorescence, primary screen (AID 1116). The conditions noted are these: 635 nm fluorescence, higher = more signal.
Assay [10] concerns the target Alpha-bungarotoxin (Bungarus multicinctus) (UniProt P60615). Kind of assay: compounds binding labelled alpha-BTX control protein – biochemical, small-molecule microarray, Alexa647 label, 635/667 nm fluorescence, artefact control for SMM control protein annotation, profiling panel (AID 1117). Conditions: alpha-BTX-A647 binding fluorescence, higher = more signal.
The target in assay [11] is Albumin (Bos taurus) (UniProt P02769). The experiment in a line: compounds binding labelled BSA control protein – biochemical, small-molecule microarray, Alexa647 label, 635/667 nm fluorescence, artefact control for SMM control protein annotation, profiling panel (AID 1118).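 Further: score merges 667 nm emission intensity and signal-to-noise per printed compound spot.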 The conditions noted are these: BSA-A647 binding, fluorescence 635 nm, higher = more signal.
Assay [12] is described as follows: probe aXIP binding to arrayed compounds – biochemical, NeuroSMM set, 635/667 nm fluorescence, primary screen (AID 1119).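 Further: probe is the protein aXip251-270 applied at 1 µg/mL to compound-printed slides; binding of probe to printed compounds measured as 667 nm fluorescence plus signal to noise.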 The conditions noted are these: small-molecule microarray, higher = more signal, called active from +8 up or from −8 down.
Assay [13] can be described thus: probe aNOTCH3 binding on compound microarray – biochemical, small-molecule microarray, 635/667 nm fluorescence, primary screen (AID 1120).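 Further: probe is a biotin-tagged antibody raised against NOTCH3 rather than NOTCH3 protein; score merges spot fluorescence near 667 nm with spot signal to noise.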 Conditions: higher = more signal.
Assay [14] is described as follows: probe aNOTCH2 binding on compound microarray – biochemical, small-molecule microarray, 635/667 nm fluorescence, primary screen (AID 1121).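 Further: score merges feature fluorescence read at 667 nm with its signal to noise.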 The conditions noted are these: higher = more signal.
Assay [15] addresses Carbonic anhydrase 2 (Homo sapiens) (UniProt P00918). Kind of assay: compounds binding carbonic anhydrase 2 – biochemical, small-molecule microarray, Alexa647-labelled CAII, profiling panel (AID 1122). Conditions: CAII-A647 binding fluorescence, higher = more signal.
Assay [16] in a line: COS7 lysate on small-molecule microarray, probe aHis, 635 nm (AID 1123).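 Further: z-score combines 667nm fluorescence intensity with signal-to-noise per printed compound spot.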 Conditions: COS7 cell lysate, fluorescence, higher = more signal.
Assay [17] can be described thus: probe aLAP1 signal on lysate-treated microarray – cell lysate, small-molecule microarray, COS7 lysate, primary screen (AID 1124).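 Further: lysate comes from COS7 cells expressing LAP1 and is applied at 0.3 µg/mL; score merges spot fluorescence near 667 nm with signal-to-noise over triplicate slides.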 The conditions noted are these: probe aLAP1, fluorescence, higher = more signal.
Assay [18] deals with Sam68 (KHDRBS1). The experiment in a line: compounds binding KHDRBS1 protein – biochemical, small-molecule microarray, 635 nm fluorescence, primary screen (AID 1125).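 Further: score merges 667 nm channel intensity with signal to noise over triplicate slides.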 Conditions: higher = more signal.
For assay [19], the system named is Chordin-like protein 2 (CHRDL2). The experiment in a line: compounds binding chordin-like 2 – biochemical, small-molecule microarray, 635 nm fluorescence, primary screen (AID 1126).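 Further: printed compound slides probed with Chrdl2 protein at 4 µg/mL for 1 h at 4 C; score merges 667 nm emission intensity with signal to noise over three replicate slides.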 Conditions: fluorescence 635 nm, higher = more signal.
The target of assay [20] is Concanavalin-A (Canavalia ensiformis) (UniProt P02866). The experiment in a line: compounds binding concanavalin A lectin – biochemical, small-molecule microarray, Alexa647 label, 635 nm, artefact control for SMM control protein annotation, primary screen (AID 1127).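 Further: z combines 667 nm emission intensity with signal-to-noise across three replicate slides.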 The conditions noted are these: ConA-A647 binding fluorescence, higher = more signal.

Molecules are shown by their SMILES. Activity calls are given as the source filed them.

Chain of Torsin-1A-interacting protein 1 (Homo sapiens) (Q5JTV8 whole entry, looked up): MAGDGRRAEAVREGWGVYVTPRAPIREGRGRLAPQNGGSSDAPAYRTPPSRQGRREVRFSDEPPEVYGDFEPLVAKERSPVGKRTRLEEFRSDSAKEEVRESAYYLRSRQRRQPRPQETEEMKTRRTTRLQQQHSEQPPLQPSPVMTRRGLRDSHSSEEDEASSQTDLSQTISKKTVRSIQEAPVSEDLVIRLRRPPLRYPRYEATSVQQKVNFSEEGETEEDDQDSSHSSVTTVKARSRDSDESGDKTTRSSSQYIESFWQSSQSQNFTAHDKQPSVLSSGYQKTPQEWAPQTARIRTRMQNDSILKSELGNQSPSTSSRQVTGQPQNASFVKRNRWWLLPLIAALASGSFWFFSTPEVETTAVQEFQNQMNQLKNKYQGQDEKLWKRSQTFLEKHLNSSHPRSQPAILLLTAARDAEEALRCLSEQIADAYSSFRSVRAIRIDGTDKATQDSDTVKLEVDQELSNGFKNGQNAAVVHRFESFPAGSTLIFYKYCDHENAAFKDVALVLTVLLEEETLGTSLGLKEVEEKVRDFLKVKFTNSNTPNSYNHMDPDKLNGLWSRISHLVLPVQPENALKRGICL
Chain of Albumin (Bos taurus) (P02769 whole entry, looked up): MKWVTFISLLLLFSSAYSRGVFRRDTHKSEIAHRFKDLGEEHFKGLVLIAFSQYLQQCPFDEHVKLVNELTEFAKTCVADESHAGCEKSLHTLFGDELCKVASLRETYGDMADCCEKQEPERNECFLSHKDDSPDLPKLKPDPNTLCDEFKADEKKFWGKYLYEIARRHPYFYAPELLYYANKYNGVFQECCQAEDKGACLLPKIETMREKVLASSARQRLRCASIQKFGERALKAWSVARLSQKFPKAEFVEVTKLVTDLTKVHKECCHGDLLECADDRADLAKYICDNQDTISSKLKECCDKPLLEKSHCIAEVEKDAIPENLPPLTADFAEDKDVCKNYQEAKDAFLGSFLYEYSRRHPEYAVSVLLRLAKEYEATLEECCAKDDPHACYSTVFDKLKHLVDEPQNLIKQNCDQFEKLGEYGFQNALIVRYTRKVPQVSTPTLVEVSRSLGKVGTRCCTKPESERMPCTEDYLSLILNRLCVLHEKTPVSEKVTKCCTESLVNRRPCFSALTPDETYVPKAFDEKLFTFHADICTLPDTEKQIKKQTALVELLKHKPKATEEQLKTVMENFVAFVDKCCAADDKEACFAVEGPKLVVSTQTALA
Chain of Concanavalin-A (Canavalia ensiformis) (P02866 whole entry, looked up): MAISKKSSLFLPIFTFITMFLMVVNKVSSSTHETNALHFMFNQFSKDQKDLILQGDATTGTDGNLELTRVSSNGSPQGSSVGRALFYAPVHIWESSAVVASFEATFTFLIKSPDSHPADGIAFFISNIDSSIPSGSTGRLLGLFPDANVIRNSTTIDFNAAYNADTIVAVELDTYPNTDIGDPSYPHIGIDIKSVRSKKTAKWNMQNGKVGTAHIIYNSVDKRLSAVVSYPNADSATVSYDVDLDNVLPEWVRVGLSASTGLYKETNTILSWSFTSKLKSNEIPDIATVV
Chain of Left-right determination factor 2 (Homo sapiens) (O00292 whole entry, looked up): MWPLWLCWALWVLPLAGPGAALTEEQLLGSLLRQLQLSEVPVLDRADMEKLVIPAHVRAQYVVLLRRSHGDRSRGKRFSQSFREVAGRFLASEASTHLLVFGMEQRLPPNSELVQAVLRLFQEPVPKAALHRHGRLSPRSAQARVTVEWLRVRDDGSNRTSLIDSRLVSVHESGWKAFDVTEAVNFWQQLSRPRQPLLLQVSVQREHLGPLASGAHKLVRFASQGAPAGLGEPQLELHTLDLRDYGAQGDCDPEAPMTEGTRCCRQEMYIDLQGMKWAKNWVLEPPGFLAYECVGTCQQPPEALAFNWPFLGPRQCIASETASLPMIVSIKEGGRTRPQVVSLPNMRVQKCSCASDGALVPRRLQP
Chain of Alpha-bungarotoxin (Bungarus multicinctus) (P60615 whole entry, looked up): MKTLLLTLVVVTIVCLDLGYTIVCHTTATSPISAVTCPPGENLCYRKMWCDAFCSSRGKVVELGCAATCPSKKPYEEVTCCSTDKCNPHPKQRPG

`CCOC(=O)C[C@H]1[C@H](OC(=O)c2ccc(-c3ccccc3)cc2)[C@@H](NC(=O)c2ccccc2)c2cc(OCCCO)ccc2N1C(=O)Cc1ccc(OC)cc1`: the composite z-score in assay [1] was -0.149; in [3], 0.199; in [4], 0.594; in assay [5], 0.534; in [6] it was -0.1; in assay [7], -0.147. Further, the composite z-score in [8] is -0.18; in assay [9], 0.328; in assay [10], 0.281; in assay [11], 0.372; in assay [13], -0.0077; in assay [14], -0.0664. The composite z-score in assay [15] is -0.0275; in assay [16], 0.368; in assay [17], 0.311; in assay [18] it was -0.254; in [19], -0.399; in [20], -0.769. In addition, the z-score in [2] was -1.41. Moreover, the composite Z-score in [12] was -0.316 (inactive).

Turning to `NC(=O)N1C(=O)C2C(C1=O)C1C=C(CCCO)C2C(C2CC2)N1Cc1cc2c(cc1Br)OCO2` (stereo not given), the composite z-score in [1] was -0.443; in [3] it was -0.549; in assay [4], 0.0653; in assay [5], 0.357; in assay [6], -0.12; in assay [7], 0.0278. The composite z-score is -0.0065 in assay [8]; -0.111 in [9]; 0.515 in assay [10]; 0.277 in [11]; 0.0242 in [13]; -0.112 in assay [14]. Besides, the composite z-score is 0.877 in [15]; 0.872 in assay [16]; -0.0694 in [17]; -0.989 in [18]; -0.667 in assay [19]; -0.0295 in assay [20]. The same compound showed a z-score in [2] of -0.264. The composite Z-score in assay [12] was 0.0861 (inactive).

Regarding `O=C1O[C@@H](c2ccccc2)[C@@H](c2ccccc2)N2[C@@H](c3ccccc3OCCO)[C@]3(C(=O)Nc4ccccc43)[C@@H](C(=O)O)[C@H]12`, the composite z-score in assay [1] was 1.32; in assay [3] it was -0.0445; in assay [4], 0.995; in [5], -0.842; in [6], -0.0924; in assay [7] it was -0.229. For the same compound, the composite z-score in [8] is -0.18; in assay [9], 0.584; in assay [10] it was 1.04; in assay [11] it was 0.858; in assay [13], -0.254; in assay [14], -0.0657. In addition, the composite z-score was 0.441 in assay [15]; 1.78 in assay [16]; 0.369 in assay [17]; 1.12 in assay [18]; -0.165 in assay [19]; 1.13 in [20]. Also, the z-score in [2] was -0.73. In addition, the composite Z-score in assay [12] is -0.0247 (inactive).

For `COCC(=C=CC[C@H](O)c1cccc(OCCO)c1)C[C@H](O)c1cc(Cl)cc(Cl)c1O`, the composite z-score in assay [1] is 1.37; in [3], 0.578; in assay [4], -0.0781; in assay [5], -0.821; in assay [6], -0.0478; in [7], 0.0639. Moreover, the composite z-score in assay [8] was -0.328; in assay [9] it was 1.12; in assay [10], 0.0872; in [11], 0.187; in [13] it was -0.0343; in assay [14] it was -0.0083. In addition, the composite z-score in assay [15] was determined as 0.383; in assay [16], 1.77; in assay [17] it was 0.328; in assay [18] it was 1.3; in assay [19], 0.695; in assay [20], 0.337. In assay [2], this compound had a z-score of -0.566. Further, the composite Z-score in assay [12] was -0.103 (inactive).

As to `[N-]=[N+]=NCc1ccccc1[C@@H]1OC(c2ccc(OCCCO)cc2)=N[C@]1(CCS(=O)(=O)c1ccccc1)C(=O)N1CCCCC1`, the composite z-score in [1] was 1.48; in assay [3], 0.334; in assay [4] it was 1.79; in assay [5], 0.415; in assay [6] it was 0.0873; in [7], 0.333. Further, the composite z-score was -0.316 in assay [8]; 1.04 in [9]; 1.34 in assay [10]; 0.997 in assay [11]; 0.739 in assay [13]; -0.124 in assay [14]. The composite z-score was 0.754 in assay [15]; 2.85 in [16]; 0.475 in [17]; 1.29 in [18]; -0.59 in [19]; 1.17 in assay [20]. For the same compound, the z-score in assay [2] was -1.87. Further, in assay [12], the composite Z-score was -0.228 (inactive).

On to `C=CCOC(=O)[C@H]1[C@@H]2C(=O)O[C@@H](c3ccccc3)[C@@H](c3ccccc3)N2[C@@H](c2ccc(OCCOC(=O)[C@@H]3C[C@@H]4C(=O)N5CCC[C@H]5C(=O)N4[C@@H]3c3cccc(OCCO)c3)cc2)[C@]12C(=O)Nc1ccc(I)cc12`, for which the composite z-score in assay [1] was 1.39; in assay [3], 0.872; in assay [4], 0.784; in assay [5], -0.0883; in [6], -0.0758; in [7] it was 0.0098. Further, the composite z-score in [8] was 0.935; in [9], -0.571; in assay [10] it was 1.39; in assay [11], -0.656; in assay [13], 1.12; in [14], 0.117. Further, the composite z-score in [15] is 0.269; in assay [16], 1.15; in [17], 0.322; in [18], 1.29; in assay [19], 1.18; in assay [20] it was 1.14. The compound also showed a z-score in [2] of -1.46. In assay [12], the composite Z-score was 0.686 (inactive).
